Our source for the inhibition values is PubChem BioAssay AID1778 (Sanford-Burnham Center for Chemical Genomics, 2009).

The structures appear in SMILES notation. Values joined by “and” are separate entries in the source; they are usually repeats but may differ in a detail not shown here. Identical values can stand only once. About 260 (0.09%) of roughly 290,000 compounds were called active. Only a selection was taken, and actives are over-represented in it overall. Entries with a potency or affinity are not part of this list. Unmarked numbers belong to inactive results. No stated cut-off is given here; in the data, active means inhibition above about 50%; inactive means the rest.

In the assay the target is Kappa-type opioid receptor (Homo sapiens) (UniProt P41145). Nature of the assay: KOR antagonists, beta-arrestin recruitment, cell-based, luminescence, uHTS (AID 1778). As to conditions: antagonist mode, stronger effect = higher value; at 10 µM unless noted. For orientation: Activated receptors often draw arrestin, which recruitment assays turn into a signal.
Sequence of Kappa-type opioid receptor (Homo sapiens) (P41145 whole entry, looked up): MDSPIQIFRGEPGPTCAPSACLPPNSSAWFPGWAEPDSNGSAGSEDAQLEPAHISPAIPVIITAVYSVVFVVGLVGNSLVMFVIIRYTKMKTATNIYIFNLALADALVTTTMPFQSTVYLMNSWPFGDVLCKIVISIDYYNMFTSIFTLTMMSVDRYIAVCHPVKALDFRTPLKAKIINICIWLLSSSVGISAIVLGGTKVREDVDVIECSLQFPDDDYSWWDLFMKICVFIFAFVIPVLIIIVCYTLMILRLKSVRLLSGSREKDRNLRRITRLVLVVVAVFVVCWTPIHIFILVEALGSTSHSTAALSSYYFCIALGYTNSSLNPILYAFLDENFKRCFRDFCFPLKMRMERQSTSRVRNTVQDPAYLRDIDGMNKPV
The term inhibition denotes the change of the read-out against control, counted positive when it falls. On to `CC(C)NC(=S)n1cc(C(=O)c2cc(Cl)cc(Cl)c2O)cn1`, for which the inhibition was -10%.

On to `COc1ccc(N2CCN(C(=O)C(=O)c3c(C)n(C)c4ccccc34)CC2)cc1`, for which the inhibition was -32.2%. On to `CC(C)Cc1nc2oc3c(Cl)ncnc3c2c2c1CCC2`, for which the inhibition was 32.2%. Consider `Cc1cc([N+](=O)[O-])nn1CC(=O)NCCc1c[nH]c2ccccc12`, for which the inhibition is 4.9%. Regarding `Cc1ccc(Sc2cc(NCCCO)c([N+](=O)[O-])c3nonc23)cc1`, the inhibition was 5.8%.

For the molecule `CCOC(=O)/C(C#N)=C\c1ccco1`, the inhibition is -16.4%. As for `CCOC(=O)c1[nH]c(C)c(C(=O)OCc2c(C)noc2C)c1C`, the inhibition was -46%. As for `Cc1cccc(NC(=O)COC(=O)c2ccccc2SCC(=O)N2CCCC2)c1`, the inhibition is 30.1%. For the molecule `O=C(O)CSc1cccc2cccnc12`, the inhibition is -59.2% and -13%. For the molecule `NS(=O)(=O)c1ccc(Nc2ccc([N+](=O)[O-])c3nonc23)cc1`, the inhibition is -10.8%. The same measure for `COc1cc2c(c(OC)c1OC)-c1c(cc3c(c1OC)OCO3)[C@@H](OC(C)=O)[C@H](C)[C@H](C)C2`: 20.4%. For the molecule `CCOC(=O)N1CCN(C(=O)Nc2sc3nc4n(c(=O)c3c2C)CCC(C)CC4)CC1` (centres undefined), the inhibition is -7.4%. Consider `COc1cc2c(cc1OC)C1(CCCC1)CNC2C` (centres undefined), for which the inhibition is 7.4%.

As to `N#Cc1ccc(NC(=O)CSc2cn[nH]n2)cc1`, the inhibition was -56.1%. Regarding `Oc1ccc(Nc2ccnc3cc(Cl)ccc23)cc1`, the inhibition was 25.2%. Regarding `COc1ccccc1OC(C)C(=O)NNC(=S)NC1CCCC1` (centres undefined), the inhibition is 1.5%. `COc1ccc(/C=C2\SC(=N)N(c3ccc(F)cc3)C2=O)cc1OC`: the inhibition is -9.7%. Take `Oc1ccc2ccccc2c1N=Nc1ccccc1F`: the inhibition is 37.6%. `O=S(=O)(Nc1cccc2cccnc12)c1ccccc1`: the inhibition is 99.6% (active). The same measure for `Cc1nc(SCC(=O)N2CCOCC2)c2c(C)c(C)sc2n1`: -32.1%; for `Cc1cccc(N2CCN(S(=O)(=O)c3cccc4nonc34)CC2)c1C`: 3%; for `CC(C)C(=O)OCC(=O)NCc1ccccc1Cl`: -7.3%. For `O=C(Nc1cccnc1)c1ccccc1Cl`, the inhibition was 21.5% [at 20 µM]. The same measure for `CCc1ccc(N(CC(=O)NC)S(C)(=O)=O)cc1`: 9.3%; for `C/C(=N\Nc1ccc(Cl)cc1)c1ccccn1`: 1.2%; for `O=C1CC(C2CCCO2)C(=O)N1c1ccc(Cl)c(Cl)c1` (centres undefined): -15.9% [at 20 µM]. In the case of `O=C(NNC1=Nc2ccccc2SC1)c1ccc(F)cc1`, the inhibition was 30.4%. As to `Oc1csc(Cc2nc(-c3ccc(Br)cc3)cs2)n1`, the inhibition was 8.7%. For the molecule `Oc1ccc(N=Nc2nc(-c3ccccc3)c(-c3ccccc3)[nH]2)cc1`, the inhibition was 32.4%. In the case of `Cc1ccc(NS(=O)(=O)c2cccc3cccnc23)c(Cl)c1`, the inhibition is 19.4%. On to `CCCCOc1ccc(C(=O)NNC(=S)NC(=O)CC)cc1`, for which the inhibition was 26.3%. The same measure for `C(=C\CSc1ncn[nH]1)/CSc1ncn[nH]1`: 0.4%; for `COc1ccc(CNC(=O)Nc2cccc3ccccc23)cc1`: 7.6%. On to `O=C(Nc1nc2ccc(F)cc2s1)c1cccs1`, for which the inhibition was -4.2%.

As to `Cc1c(Nc2cc(N3CCOCC3)c3nonc3c2[N+](=O)[O-])c(=O)n(-c2ccccc2)n1C`, the inhibition is 25.4%. Turning to `Cc1cccnc1Nc1nc(-c2ccc(O)cc2)cs1`, the inhibition was 17.8%.

`COc1ccc(/C=C/C(=O)OCC(=O)N2CC(=O)Nc3ccccc32)cc1S(=O)(=O)N1CCOCC1`: the inhibition was -27.5%.

`CCOC(=O)C(CSCC(=O)c1ccc(Br)cc1)NC(=O)OC(C)(C)C` (centres undefined): the inhibition is 3.7%. In the case of `COc1ccc(C(=O)/C=C/C(=O)N(Cc2ccccc2)C(C(=O)NC2CCCCC2)c2ccncc2)c(O)c1` (centres undefined), the inhibition is 9.1%. As for `Cc1cc(NCc2ccccn2)n2c(nc3ccccc32)c1C#N`, the figure is 18.9% [at 20 µM]; as for `Cc1nc2scc(-c3ccccc3)c2c(=O)n1N`, -2.3%. Turning to `CCCC(=O)OCCNc1cc(Sc2nc3ccccc3[nH]2)c2nonc2c1[N+](=O)[O-]`, the inhibition was 49.9%.

For `CCn1c(=O)c2sccc2n2c(CCCC(=O)NCCc3ccc(S(N)(=O)=O)cc3)nnc12`, the inhibition was -3%. `CN(C)CC(CCC(CN(C)C)C(=O)c1ccccc1)C(=O)c1ccccc1` (centres undefined): the inhibition is 83.9% (active). Take `CC1=NN(c2ccccc2)C(=O)/C1=C/C=C/c1ccccc1`: the inhibition is -38.6%. The same measure for `C=CCNC(=S)N/N=C(\C)c1cccc(OC)c1`: 26.1%; for `COc1ccc(N=Nc2ccc3ccccc3c2)c(O)c1`: -6.2% [at 20 µM]; for `CCCN1C(=O)/C(=C\C=C2/Sc3ccccc3N2CCO)SC1=S`: 17.8%. The same measure for `Cc1ccc(Cl)cc1NC(=S)Nn1cnnc1`: -13.2%; for `CCN(CC)CCCN=Cc1c(-c2ccccc2)[nH]n(-c2nc3ccccc3s2)c1=O`: 2.1%. On to `Cc1cccc(CSc2ccc3nnc(-c4ccccn4)n3n2)c1`, for which the inhibition is 8.5%. Turning to `COc1cccc(Cn2c(=O)c3[nH]cnc3n(-c3ccccc3C)c2=O)c1`, the inhibition is 7.3%. Consider `CCCOc1cccc(-c2cc(C(=O)NN)c3ccccc3n2)c1`, for which the inhibition is -44.7%.

Consider `Cc1ccc(N=Nc2cc(C)ccc2O)c(C)c1`, for which the inhibition was 19.5%. The same measure for `O=C(N/N=C/c1ccc2ncccc2c1)c1cc(-c2cccs2)nc2ccccc12`: 28.4%; for `Cc1cccc(CC2CC(=O)N(c3ccccc3)C2=O)c1` (centres undefined): -23.5%; for `Oc1c(CN2CCCCC2)cc(Br)c2cccnc12`: -1.9%.

Turning to `CCN1CCN(CC(=O)N2N=C(c3cccs3)CC2c2ccc(F)cc2)C(=O)C1=O` (centres undefined), the inhibition is 0.6%. For the molecule `Cc1ccnc(NC(=O)c2sc3cc(Cl)ccc3c2Cl)c1`, the inhibition is 9.3%. As to `O=C(NCc1ccccn1)C(=O)NN=C1CCCCCCCCCCC1`, the inhibition was -9.2% [at 20 µM]. `CC(=O)/C(=N\Nc1ccccc1)Sc1cccc2cccnc12`: the inhibition is 13.9%.

Regarding `CC1CC2=C(NC(=S)NC2c2cccc(F)c2)/C(=C/c2cccc(F)c2)C1` (centres undefined), the inhibition is 4.5%. For `CCS(=O)(=O)c1ccc(OC)c(N=Nc2ccc(O)c3ncccc23)c1`, the inhibition was 1.8%. `Cc1cccc(C(=O)OCC(=O)Nc2ccc(N3CCCCC3)cc2)c1O`: the inhibition was -7.8%. As to `Cc1cc(C(c2ccc(C)o2)c2ccc(C)o2)c(O)c([N+](=O)[O-])c1`, the inhibition was -22.8%. On to `Oc1[nH]c2ccccc2c1C=Nc1ccc2c(c1)OCCO2`, for which the inhibition is 0.8%.

As to `N=C1S/C(=C\c2ccco2)C(=O)N1c1ccc2c(c1)OCO2`, the inhibition is -11.9% [at 20 µM].

Consider `C/C(=N\NC(=O)COc1ccccc1-c1ccccc1)c1ccccn1`, for which the inhibition was 99% (active). The same measure for `O=C(NC(=S)N1CCN(c2ccc(C(F)(F)F)cc2[N+](=O)[O-])CC1)c1cccs1`: 6.2%; for `O=C(c1cc(F)ccc1F)C1CCCN(C(=O)CCCN2CCCCC2=O)C1` (centres undefined): 20.7%. As for `Oc1ccc(N=Nc2c(O)ccc3ccccc23)cc1`, the figure is 32%; as for `Cc1ccc(-c2ccc(C(=O)O)c(C)n2)cc1`, 21%. `COc1cc(-c2nc3ccccn3c2/N=C/c2cccc(F)c2)ccc1O`: the inhibition is -3.3%. On to `COCc1cc(=O)[nH]c(Nc2nc3ccccc3o2)n1`, for which the inhibition is 14.7%. As to `COc1ccc(C(=O)/C=C/C(=O)N(CC(=O)NC2CCCCC2)Cc2ccc(F)cc2)c(O)c1`, the inhibition is 33.1%. In the case of `COc1ccccc1N(CC(O)COc1ccccc1)S(=O)(=O)c1ccccc1` (centres undefined), the inhibition is 25.7%. Regarding `Cc1ccc(CN(C(=O)Cn2nnc3ccccc32)C(C(=O)NCc2ccco2)c2cccs2)cc1` (centres undefined), the inhibition is 17.9%. `COc1ccc(NS(=O)(=O)c2cc(NC(=O)c3cccnc3Cl)ccc2N2CCCC2)cc1`: the inhibition was 37.4%. As for `O=C(COc1ccccc1)N1CCN=C1SCc1ccc(F)cc1`, the inhibition was 2.9%. For the molecule `C/C(=N\NC(=O)c1ccc(F)cc1)c1ccccn1`, the inhibition is 86.6% (active). As for `Fc1ccccc1/C=N/Nc1ncnc2ccccc12`, the figure is 10.9%; as for `COc1ccc(CSc2cccc3cccnc23)cc1[N+](=O)[O-]`, -30.5%. With `O=C(NC1CC2CCCC(C1)N2Cc1ccccc1)c1cccc(Cl)c1` (centres undefined), the inhibition is 13.7% [at 20 µM].

`O=C(OCC(=O)c1ccc(Cl)s1)c1ccccn1`: the inhibition is 34%. `Cc1nn(-c2ccc(N3CCCCC3)nn2)c(C)c1CCC(=O)Nc1ccc(F)c(F)c1`: the inhibition was -31.5%.

As for `CCCCN1C(=O)/C(=C/C=C2\N(C)c3ccccc3C2(C)C)SC1=S`, the inhibition was 6.8%. Take `Oc1csc(Cc2nc(-c3ccc(-c4ccccc4)cc3)cs2)n1`: the inhibition is 3.4%. Turning to `Cc1ccc(C(=O)CC(=O)c2ccccc2)cc1`, the inhibition is -30.1% [at 20 µM]. Take `O=C1C(Cl)=C(Nc2ccccc2)C(=O)c2ccccc21`: the inhibition was 15.5%. As for `Cc1ccc(CNC(=O)C2CCCN(c3nc4ccccc4o3)C2)cc1` (centres undefined), the figure is -1.2%; as for `O=C(c1ccc(CNS(=O)(=O)c2ccc(Br)cc2)cc1)N1CCCCCC1`, -30.5%; as for `Cc1ccc(S(=O)(=O)Nc2cccc3ncccc23)cc1`, 14.1%. Take `O=C1c2cccc3cccc(c23)C(=O)N1/N=C/c1ccc(O)cc1O`: the inhibition is -17.5%. Take `COc1ccc(C(=O)NC2CC3CCCC(C2)N3Cc2ccccc2)cc1` (centres undefined): the inhibition was 26.9%.
